The campaign covered roughly 60,000 compounds. About 370 (0.62%) were called active. This is one part of a sample in which actives are shown more often than they occur. Cut-off read from the data, not from the text of the source: active = inhibition above about 17%; inactive = the rest.
What follows are compounds tested against Mitogen-activated protein kinase 10 (Homo sapiens) (UniProt P53779) (assay: JNK3 kinase activity inhibitors, primary screen, biochemical, human, purified enzyme (AID 746;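 note: 0% = DMSO and 100% = reference inhibitor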)). Conditions: HTS, at 8 µM, hits give high values.
Mitogen-activated protein kinase 10 (Homo sapiens), sequence (P53779 whole entry, looked up): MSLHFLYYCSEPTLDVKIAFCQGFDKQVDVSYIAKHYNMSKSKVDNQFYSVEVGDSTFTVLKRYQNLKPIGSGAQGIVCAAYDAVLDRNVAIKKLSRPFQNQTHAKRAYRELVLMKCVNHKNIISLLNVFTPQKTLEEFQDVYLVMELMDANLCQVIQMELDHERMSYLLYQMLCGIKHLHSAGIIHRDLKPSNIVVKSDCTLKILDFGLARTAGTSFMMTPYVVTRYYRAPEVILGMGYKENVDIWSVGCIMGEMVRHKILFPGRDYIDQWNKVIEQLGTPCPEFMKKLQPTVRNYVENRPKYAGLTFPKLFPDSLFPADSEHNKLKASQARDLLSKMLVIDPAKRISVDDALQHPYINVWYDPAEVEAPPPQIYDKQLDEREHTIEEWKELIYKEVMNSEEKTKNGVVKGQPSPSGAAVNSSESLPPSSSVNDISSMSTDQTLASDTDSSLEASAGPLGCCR

Structure (SMILES)	inhibition
CC(=NCc1ccc2c(c1)OCO2)C1=C(O)c2ccccc2C1=O	12.4% (inactive)
CCCC(=O)Nc1ccc2c(c1)nc1n2CCSC1	-5.4% (inactive)
COC(=O)c1c(NC(=O)CCN2CCOCC2)sc2c1CCCC2	-3.4% (inactive)
Cn1cnc2c1c(=O)n(Cc1c(Cl)cccc1Cl)c(=O)n2C	2.26% (inactive)
CCN(c1ccccc1)S(=O)(=O)c1ccc(N)cc1	2.15% (inactive)
Fc1c(F)c(C(F)(F)F)c(F)c(F)c1N1CCN(c2ccc3nnc(C(F)(F)F)n3n2)CC1	-2.37% (inactive)
CCOc1ccc(CCNC(=O)C2CCN(c3ccc(N4CCOCC4)nn3)CC2)cc1OCC	-3.01% (inactive)
Cc1cc(/C=N/n2cnnc2)c(C)n1-c1cccc(C(=O)O)c1	0.73% (inactive)
CSc1nc(C)nc2c1c(=O)n(C)c(=O)n2C	4.34% (inactive)
Cc1ccc2nc3n(c(=O)c2c1)CCC3	-2.11% (inactive)
CCOC(=O)N1CCN(C(=O)CSc2ccc(Cl)cc2)CC1	-3.08% (inactive)
O=C(CSC1=NCCS1)Nc1nc(-c2ccccc2)cs1	0.48% (inactive)
COc1cccc2c(=O)n(CC(=O)N3CCCCCC3)ccc12	1.14% (inactive)
Cn1c(=O)[nH]c(=O)c2c1nc(N1CCN(CCO)CC1)n2CCSc1nc2ccccc2s1	-3.17% (inactive)
CC12CN(Cc3ccccc3)CC(C)(CN(Cc3ccccc3)C1)C2=NO	1.42% (inactive)
O=C(COc1ccccc1)NCCc1nc2ccccc2[nH]1	5.21% (inactive)
CCCOc1ccc(C2C(C(=O)c3ccc(C)o3)=C(O)C(=O)N2CCCn2ccnc2)cc1 (stereo not given)	42.8% (active)
Cn1c(=O)[nH]c(=O)c2c1nc(CN1CCN(c3ccccc3F)CC1)n2CCc1ccccc1	3.94% (inactive)
COc1ncnc2c1N=C1CC(C)(C)CC(N)=C1S2	-12.2% (inactive)
O=C(CSc1nc2c(cnn2-c2ccc(F)cc2)c(=O)[nH]1)N1CCCCCC1	1.45% (inactive)
CC(C)CC(=O)N=C1SC2CS(=O)(=O)CC2N1CCc1ccccc1 (stereo not given)	-1.83% (inactive)
O=c1c2c(nc3n1CCCCC3)sc1c(O)cccc12	19.3% (active)
O=C1C(C=NCC2CCCO2)=C(O)c2ccccc21 (stereo not given)	3.41% (inactive)
COC(=O)c1cc(NC(=O)CN2CCC(C(N)=O)(N3CCCCC3)CC2)cc(C(=O)OC)c1	-2.8% (inactive)
COc1ccc(NC(C)=O)cc1NC(=O)CN1CCN(c2ccccn2)CC1	2.12% (inactive)

Structure (SMILES)	inhibition
COc1ccc(CCN(C)C(=O)C2CCCN(Cc3ccc(OC)c(OC)c3)C2)cc1OC (stereo not given)	4.04% (inactive)
CCOC(=O)c1c(NC(=O)c2cccs2)sc(C)c1C	6.19% (inactive)
C=C1c2cc(CC)ccc2NC(=O)N1c1ccc(C)cc1	-1.58% (inactive)
CC(C)Cc1cc(C(=O)Nc2cc(Br)ccc2O)no1	-4.9% (inactive)
COc1cccc(OC)c1C(=O)Nc1nnc(C(C)C)s1	-2.05% (inactive)
Cn1c(=O)c2c(nc(SCCNS(=O)(=O)c3ccccc3)n2C)n(C)c1=O	-3.56% (inactive)
CCCOc1ccc(C2c3c(oc4cc(C)c(C)cc4c3=O)C(=O)N2CCCN2CCOCC2)cc1 (stereo not given)	3.64% (inactive)
CNC(=O)c1nnn(-c2ccccc2)c1C(=O)NC	-3.49% (inactive)
CCOC(=O)c1sc(N(Cc2ccccc2)C(=O)CN2C(=O)CN(C)C2=O)nc1C	0.36% (inactive)
CCOC(=O)N1CCN(S(=O)(=O)c2cc3c(cc2C)NC(=O)CO3)CC1	1.04% (inactive)
COC(=O)c1cc(C(=O)CSc2nc(C)cc(C)n2)ccc1O	1.84% (inactive)
CCOC(=O)CNC(=O)CN1C(=O)CCSc2ccccc21	-4.85% (inactive)
Cc1ccn2cc(-c3nonc3C)cc2c1	2.16% (inactive)
O=C(CSc1nnc(-c2ccco2)o1)NCC(=O)c1ccccc1	-0.03% (inactive)
O=C(COc1ncnc2ccccc12)NC(=O)NCc1ccccc1	1.94% (inactive)
COc1ccc(N2CCN(Cc3cc(=O)oc4ccc5ccccc5c34)CC2)cc1	11.2% (inactive)
CC(=O)c1ccc(N2C(=NC(=O)C(C)C)SC3CS(=O)(=O)CC32)cc1 (stereo not given)	3.06% (inactive)
Cc1ccnc(N2CCN(C(=O)CSc3nc4ccccc4nc3N3CCCCC3)CC2)c1	6.1% (inactive)
CCN(CC)P(=O)(/C(Cl)=C\Nc1c(C)n(C)n(-c2ccccc2)c1=O)N(CC)CC	4.4% (inactive)
CCc1ccccc1NC(=O)c1cccs1	6.07% (inactive)
CN(C)/C=C1/C(=O)Nc2ccccc21	-8.06% (inactive)
CCc1ccc(-c2nnn(Cc3nc4ccccc4s3)n2)cc1	-6.35% (inactive)
Cc1ccc2oc(=O)c3cnn(CC(=O)N4CCCCCC4)c3c2c1	0.73% (inactive)
Cc1noc(C)c1S(=O)(=O)N(CC(=O)Nc1ccc2c(c1)OCCO2)c1ccc(C(C)C)cc1	0.66% (inactive)
Cc1cccn2c(=O)c3cc(C(=O)N4COCC4(C)C)n(C)c3nc12	5.99% (inactive)

Structure (SMILES)	inhibition
CCC(C)Sc1nnc(-c2c[nH]c3ccccc23)n1CCOC (stereo not given)	-1.71% (inactive)
O=C(OC(C(=O)NC1CCCC1)c1ccc(F)cc1)c1ccno1 (stereo not given)	-3.98% (inactive)
CC1=C(C)CC2C(=O)N(c3cccc4ccccc34)C(=O)C2C1 (stereo not given)	0% (inactive)
Cc1cn(COC/C=C/c2ccccc2)c(=O)[nH]c1=O	-1.97% (inactive)
CCCc1cc(=O)[nH]c(SCC(=O)OCc2ccccc2)n1	-3.94% (inactive)
CCCCOc1ccc(C(=O)NCc2ccco2)cc1	0.41% (inactive)
Cc1cc(C)n(C(=O)c2ccc(S(=O)(=O)N3CCCC3)cc2)n1	5.94% (inactive)
Brc1ccc(OCCn2ccnc2)cc1	1.14% (inactive)
Cc1cccc2cc(C#N)c(N3CCCC3)nc12	2.01% (inactive)
CCOC(=O)c1ccc(COC(=O)c2cc(=O)[nH]c3ccccc23)o1	-6.13% (inactive)
COc1ccc(Cn2cccc(NC(=O)Nc3ccc(C#N)cc3)c2=O)cc1	2.85% (inactive)
CCCOC(=O)Nc1ccccc1C(N)=O	-5.47% (inactive)
O=C(C1CCC1)N1CCc2cc(S(=O)(=O)NCc3cccnc3)ccc21	-6.87% (inactive)
Cc1ccccc1CSc1nnc(Cn2c(=O)sc3ccccc32)n1C	0.98% (inactive)
COc1ccccc1-c1c(C)nn2c(C)c(C(C)=O)cnc12	0.53% (inactive)
CC(=NCc1ccco1)C1=C(O)c2ccccc2C1=O	32.9% (active)
CCC(C)NC(=O)N[C@@H](CCSC)C(=O)O (stereo not given in full)	1.22% (inactive)
COc1ccc(-c2nc3n(c2Br)CCC3)cc1	-4.37% (inactive)
Cc1cc(C)c(S(=O)(=O)NCCCN2CCOCC2)cc1Br	-5.01% (inactive)
CCn1c(SCCC(C)C)nnc1-c1c[nH]c2ccccc12	2.85% (inactive)
COc1ccc(CCNC(=O)CCn2c(=O)oc3ccccc32)cc1OC	-2.91% (inactive)
Cc1cccc(NC(=O)CSC(N)=O)c1C	-3.12% (inactive)
FC(F)(F)c1cc(-c2ccco2)nc(N2CCOCC2)n1	2.31% (inactive)
O=C1NC(c2ccncc2)Nc2sc3c(c21)CCCC3 (stereo not given)	4.12% (inactive)
COc1ccc2c(c1)C=CC1(O2)N(CCO)c2ccccc2C1(C)C (stereo not given)	-1.22% (inactive)

Structure (SMILES)	inhibition
O=C(Nc1nsc(-c2ccccc2)n1)c1ccncc1	1.54% (inactive)
CS(=O)(=O)N1CCN(C(=O)Cc2ccccc2)CC1	7.69% (inactive)
CCOC(=O)C1CCCN(C(=O)Cn2ncc3c(=O)oc4ccc(C)cc4c32)C1 (stereo not given)	0.71% (inactive)
COc1ccccc1C(=O)N1CCN=C1SCc1cccnc1	-7.75% (inactive)
NC(=O)C1(N2CCCCC2)CCN(C(=O)c2ccc(C#Cc3ccccc3)o2)CC1	-2.13% (inactive)
COc1c(O)cccc1-c1nnn(CCC(=O)OCC(=O)c2ccccc2)n1	0.11% (inactive)
O=C(Cn1[nH]c(=O)c2ccccc2c1=O)Nc1cccc(-c2nnc3n2CCCCC3)c1	-2.76% (inactive)
CCc1ccccc1N(CC(=O)N1CCN(c2ccccc2F)CC1)S(C)(=O)=O	2.83% (inactive)
O=C(Cn1cnc2c(cnn2-c2ccccc2)c1=O)NCc1ccccc1	3.12% (inactive)
COc1ccc(C)c2sc(=NC(=O)c3ccc(C#N)cc3)n(C)c12	1.99% (inactive)
COC(=O)c1cc(NC2c3ccccc3C(=O)N2c2ccc(Cl)cn2)cc(C(=O)OC)c1 (stereo not given)	1.5% (inactive)
CCOCCCNS(=O)(=O)Cc1ccccc1	1.76% (inactive)
COc1cc(C(=O)Nc2nccs2)cc(OC)c1OC	8.3% (inactive)
CC(CCc1ccccc1)NC(=O)c1ccc(Br)o1 (stereo not given)	3.4% (inactive)
C=CCN(c1ccc(C(N)=O)cc1)S(C)(=O)=O	4.4% (inactive)
Cc1cc(O)ccc1-c1cnc2ccccc2n1	25.6% (active)
COc1ccc(-c2cc(C(=O)NC(C(=O)O)C(C)C)c(C)o2)cc1OC (stereo not given)	1.2% (inactive)
Cc1cc2c(=O)n(C)c(SCC(=O)c3cc4ccccc4o3)nc2s1	-3.37% (inactive)
CCOC(=O)c1cc2sccc2n1Cc1ccc(C#N)cc1	4.65% (inactive)
Cc1cc(C(=O)O)c(S(C)(=O)=O)s1	0.82% (inactive)
CC1=C(C(N)=O)C(c2ccc3c(c2)OCO3)n2nc(-c3cccc(C)c3)nc2N1 (stereo not given)	5.86% (inactive)
Cc1cc(N2CCCC2)n2nc(C)c(-c3ccccc3)c2n1	-0.31% (inactive)
C=CCNc1nnc(SCC(=O)N2CCCCC2)c2ccccc12	-2.85% (inactive)
COc1ccccc1NC(=O)CSc1nnc(Cn2nnc(-c3ccccc3)n2)n1-c1ccccc1	-0.28% (inactive)
Cc1nnc(NC(=O)CSc2nccn2-c2cccc(C)c2C)s1	-4.27% (inactive)

Reference: PubChem BioAssay AID746 (The Scripps Research Institute Molecular Screening Center, 2007)
